RORg inh: qHTS for inhibitors of ROR gamma transcriptional activity; Drosophila S2 Gal4-RORgamma UAS-luciferase reporter, 20 h; Potency, µM (top dose mostly 53.6 µM), for inactives: at the top dose activity change, negative = inhibition, usual class: inhibitors; 310,000 compounds, 5.4% hits; note: potency is the fitted concentration of half-maximal effect; nearly all actives have a fitted effect of over 60% in size
Target sequence (P51450 whole entry, looked up, the tested form may be a part): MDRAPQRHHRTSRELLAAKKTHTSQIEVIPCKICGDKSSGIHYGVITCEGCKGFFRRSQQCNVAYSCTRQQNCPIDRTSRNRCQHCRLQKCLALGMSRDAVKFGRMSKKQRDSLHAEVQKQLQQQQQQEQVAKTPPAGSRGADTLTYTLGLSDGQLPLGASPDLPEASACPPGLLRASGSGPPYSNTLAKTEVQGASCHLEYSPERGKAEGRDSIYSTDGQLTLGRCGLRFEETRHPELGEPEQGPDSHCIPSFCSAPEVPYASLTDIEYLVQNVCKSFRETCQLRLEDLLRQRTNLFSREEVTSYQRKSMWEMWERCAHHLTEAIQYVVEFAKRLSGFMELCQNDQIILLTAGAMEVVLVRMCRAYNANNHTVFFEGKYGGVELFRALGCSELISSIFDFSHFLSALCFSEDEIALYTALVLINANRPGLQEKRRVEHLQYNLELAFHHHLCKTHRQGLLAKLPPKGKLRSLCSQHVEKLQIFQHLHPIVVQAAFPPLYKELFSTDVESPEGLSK
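ROR gamma transcriptional activity was tracked as Gal4-UAS luciferase output in stably transfected Drosophila Schneider cells, with compound added 1 hr before 700 uM copper sulfate induction and a 20 hr ambient-temperature incubation.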
ELG1 DNA repair: qHTS screen for small molecules that inhibit ELG1-dependent DNA repair in human embryonic kidney (HEK293T) cells expressing luciferase-tagged ELG1; HEK293T ELG1-luciferase reporter, luminescence, 16 h; DNA damage induced by 5-fluorouridine; Potency, µM (doses to about 46.1 µM), for inactives: at the top dose activity change, negative = inhibition, usual class: inhibitors; 330,000 compounds, 2.3% hits; note: potency is the fitted concentration of half-maximal effect; nearly all actives have a fitted effect of over 55% in size
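Luminescence from the luciferase reporter, measured 30 min after ONE-Glo reagent at room temperature, was the read-out. Beforehand, 2,000 cells per well were exposed for 16 hr at 37 °C to 5-fluorouridine together with compound or vehicle.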
IL1B secr inh: qHTS for Inhibitors of Inflammasome Signaling: IL-1-beta AlphaLISA Primary Screen; THP-1 LPS/ATP IL-1B secretion, AlphaLISA, 16 h; stronger effect = lower value; activity change, % at 57.5 µM; 360,000 compounds, 4.7% hits; AID 743279, 2014; in the data active = activity change below about -50%; inconclusive = mostly about -30% to -49%
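Secreted IL-1B measured by AlphaLISA bead assay after 16 h compound exposure of THP-1 cells; compounds (final up to 57.5 uM) added 1 h before LPS (250 ng/mL) and ATP (1.25 mM) stimulation; lower signal means less secretion.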
VP16 counter: VP16 counterscreen qHTS for inhibitors of ROR gamma transcriptional activity. Drosophila S2 Gal4-VP16 UAS-luciferase, luminescence, 20 h. Potency, µM (doses to about 53.6 µM), without a hit: at the highest dose activity, negative = inhibition, most hits filed as inhibitors. 310,000 compounds, 3.5% hits;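 note: Gal4-VP16 expression switched on by copper sulfate through the metallothionein promoter; potency is the fitted concentration of half-maximal effect; nearly all actives have a fitted effect of over 50% in size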
TDP1 cell CPT: qHTS for Inhibitors of human tyrosyl-DNA phosphodiesterase 1 (TDP1): qHTS in cells in presence of CPT; 420,000 compounds, 12% hits; chicken DT40 Tdp1-/-;hTDP1 cells + 20 nM CPT, ATP luminescence, 48 h; Potency, µM (doses to about 46.2 µM), for inactives: top-dose activity change, negative = growth inhibition, usual class: inhibitors; AID 686979, 2013; note: potency is the fitted concentration of half-maximal effect; nearly all actives have a fitted effect of over 55% in size
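Cell growth measured by CellTiter-Glo luminescence after a minimum 48 h, 37 C compound exposure with 20 nM CPT in Tdp1-knockout DT40 cells stably expressing hTDP1, seeded 400/well; qHTS titration format.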
DT40 TDP1 no CPT: qHTS for Inhibitors of human tyrosyl-DNA phosphodiesterase 1 (TDP1): qHTS in cells in absence of CPT | DT40 Tdp1-/- hTDP1 cells, no CPT, ATP luminescence, 48 h | Potency, µM (titrated, usually from 46.2 µM), for inactives: top-dose activity change, negative = growth inhibition, actives largely listed as inhibitors | 420,000 compounds, 15% hits; note: potency is the fitted concentration of half-maximal effect; nearly all actives have a fitted effect of over 55% in size
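DT40 Tdp1-/-;hTDP1 cells, no CPT (DMSO vehicle only), 400 cells/well; compounds pin-transferred; ≥48 hr, 37 °C; CellTiter-Glo 30 min RT dark, luminescence read.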
* marks the source's active call; other numbers are inactive results; [ ] = dose if it differs, or a comment. Compounds with a hit are over-represented: about 21% of the library has one in this group of screens. Unless noted, calls come from the whole dose curve; as a rule, active = well fitted curve in the direction sought with a large enough effect; inconclusive = small, poorly fitted or top-dose-only effect, or another doubt; inactive = no such curve, though single readings can be large; an effect the other way counts as inactive or inconclusive. % is set by controls: 0 for no effect and ±100 for the full control effect.

How did Cc1ccc(C(=O)Nc2cccc(S(=O)(=O)N3CCCCC3)c2)cc1[N+](=O)[O-] do in these assays?
ELG1 DNA repair: 11µM*; IL1B secr inh: inconclusive; TDP1 cell CPT: 16µM*; DT40 TDP1 no CPT: inconclusive

How did CC1CN(S(=O)(=O)c2cc(C(=O)N3CCCCC3C)ccc2Cl)CC(C)O1 (stereo unspecified) do in these assays?
ELG1 DNA repair: inconclusive; IL1B secr inh: 37; TDP1 cell CPT: -78%; DT40 TDP1 no CPT: 1.8µM*

What do the screens show for `Cc1cc(C)n(CCCC(=O)O)n1`?
RORg inh: 1%; ELG1 DNA repair: 3%; IL1B secr inh: -67*; VP16 counter: 5%; TDP1 cell CPT: 3%; DT40 TDP1 no CPT: -3%

Results for COc1ccccc1-n1cnc2cc(C(=O)NC3CCCC3)ccc21 ?
RORg inh: inconclusive; ELG1 DNA repair: 8%; IL1B secr inh: 0; VP16 counter: 2%; TDP1 cell CPT: inconclusive; DT40 TDP1 no CPT: inconclusive

What do the screens show for `O=S(=O)(c1ccc(Cl)cc1)N1CCN(c2nc(-c3ccccc3)nc3ccccc23)CC1`?
TDP1 cell CPT: inconclusive; DT40 TDP1 no CPT: 10µM*

Results for COc1cccc(-c2c(-c3cc(OC)cc(OC)c3)n(C)c3ccc(-c4cccc5[nH]ccc45)cc23)c1 ?
ELG1 DNA repair: 10%; IL1B secr inh: -10; TDP1 cell CPT: inconclusive; DT40 TDP1 no CPT: -16%

What do the screens show for `COC(=O)Oc1ccccc1C(=O)O`?
RORg inh: -9%; VP16 counter: 3%; TDP1 cell CPT: 6%; DT40 TDP1 no CPT: 2%

Results for O=C(Cn1ccc2cc(S(=O)(=O)N3CCCC3)ccc21)NCCc1ccccc1 ?
RORg inh: 37%; ELG1 DNA repair: 3%; IL1B secr inh: 31; VP16 counter: 22%; TDP1 cell CPT: inconclusive; DT40 TDP1 no CPT: 23µM*

What do the screens show for `CO[C@H]1C=CO[C@@]2(C)Oc3c(C)c(O)c4c(O)c(c5c(nc6cc(C)ccn65)c4c3C2=O)NC(=O)/C(C)=C\C=C[C@H](C)[C@H](O)[C@@H](C)[C@@H](O)[C@@H](C)[C@H](OC(C)=O)[C@@H]1C`?
TDP1 cell CPT: inconclusive; DT40 TDP1 no CPT: 13µM*

How did COc1ccc(S(N)(=O)=O)cc1C(=O)NNC(=O)CN(C)S(=O)(=O)c1ccc(Cl)cc1 do in these assays?
ELG1 DNA repair: 19%; IL1B secr inh: 5; TDP1 cell CPT: -2%; DT40 TDP1 no CPT: -5%

Results for C/C(=N\NC(N)=O)c1ccccc1 ?
RORg inh: 0%; ELG1 DNA repair: 2%; IL1B secr inh: 0; VP16 counter: 7%; TDP1 cell CPT: -1%; DT40 TDP1 no CPT: -7%

What do the screens show for `COc1ccc(C(=O)/C=C/c2ccc3c(c2)OCCO3)cc1`?
RORg inh: -17%; ELG1 DNA repair: inconclusive; IL1B secr inh: -93*; VP16 counter: 5%; TDP1 cell CPT: inconclusive; DT40 TDP1 no CPT: inconclusive

How did CC1(C(=O)N2Cc3ccccc3C2)CCN1C(=O)Cc1ccccc1 (stereo unspecified) do in these assays?
IL1B secr inh: 5; TDP1 cell CPT: inconclusive; DT40 TDP1 no CPT: inconclusive

What do the screens show for `Cc1ccc(NC(=O)c2ncn(CCCNCC3CCCCC3)n2)cc1C`?
IL1B secr inh: inconclusive; TDP1 cell CPT: inconclusive; DT40 TDP1 no CPT: 21µM*

Results for Cc1cccc(NC(=O)C2CCCN(S(=O)(=O)c3c(C)nn(C)c3C)C2)c1 (stereo unspecified) ?
IL1B secr inh: 22; TDP1 cell CPT: inconclusive; DT40 TDP1 no CPT: inconclusive

What do the screens show for `COc1ccc(C(CC(=O)NCc2ccccc2)N2Cc3ccccc3C2=O)cc1` (stereo unspecified)?
TDP1 cell CPT: inconclusive; DT40 TDP1 no CPT: 23µM*

How did S=C(NCCCN1CCN(CCCNC(=S)NC2CCCCC2)CC1)NC1CCCCC1 do in these assays?
IL1B secr inh: -15; TDP1 cell CPT: 15µM*; DT40 TDP1 no CPT: 15µM*

Results for ON=C1c2ccccc2-c2ccc(O)cc21 ?
IL1B secr inh: inconclusive; TDP1 cell CPT: inconclusive; DT40 TDP1 no CPT: -13%

Results for COc1cccc(S(=O)(=O)N(C)C[C@@H]2OCc3cnnn3CCCC(=O)N([C@@H](C)CO)C[C@@H]2C)c1 ?
IL1B secr inh: 18; TDP1 cell CPT: -12%; DT40 TDP1 no CPT: 0%

Results for CCOc1cc(-c2nnc(NC(=O)C3=COCCO3)o2)cc(OCC)c1OCC ?
ELG1 DNA repair: -4%; IL1B secr inh: 4; TDP1 cell CPT: -27%; DT40 TDP1 no CPT: -17%

How did CN(C)c1nc(N)c2ncc(=S)[nH]c2n1 do in these assays?
RORg inh: -38%; ELG1 DNA repair: 4%; IL1B secr inh: -65*; VP16 counter: -6%; TDP1 cell CPT: 0%; DT40 TDP1 no CPT: -18%

What do the screens show for `Cc1ccc(-c2noc(C3CCN(C(=O)Nc4ccc(C#N)cc4)CC3)n2)o1`?
RORg inh: 14%[10 µM]; ELG1 DNA repair: 26µM*; IL1B secr inh: -8; VP16 counter: 1%; TDP1 cell CPT: 23µM*; DT40 TDP1 no CPT: inconclusive

Results for O=C(Cn1ccc2cc(S(=O)(=O)N3CCCC3)ccc21)NCc1ccccc1Cl ?
TDP1 cell CPT: -3%; DT40 TDP1 no CPT: -20%

How did OC(COc1ccccc1)CN1C2=NCCCN2c2ccccc21 (stereo unspecified) do in these assays?
RORg inh: 11%[0.365 µM]; ELG1 DNA repair: -2%; IL1B secr inh: -15; TDP1 cell CPT: inconclusive; DT40 TDP1 no CPT: 10µM*

Results for CCOc1ccc2nc(N3CCN(C(=O)c4ccco4)CC3)sc2c1 ?
TDP1 cell CPT: inconclusive; DT40 TDP1 no CPT: 18µM*

How did COc1cc(OC)cc(N2C(=O)N(CC(=O)c3ccc(F)cc3)c3ccccc3S2(=O)=O)c1 do in these assays?
TDP1 cell CPT: -21%; DT40 TDP1 no CPT: -19%

How did CC(/C=C/c1ccccc1)=N/NC(=O)CNC(=O)c1ccc2c(c1)OCO2 do in these assays?
RORg inh: -3%; ELG1 DNA repair: 4%; IL1B secr inh: -15; VP16 counter: -12%; TDP1 cell CPT: inconclusive; DT40 TDP1 no CPT: inconclusive

Screens: PubChem, National Center for Advancing Translational Sciences (NCATS)
